SMILES strings stand for the structures. The whole screen tested about 200,000 compounds, of which about 25 (0.01%) were called active. Roughly 23% stayed inconclusive and do not appear here. What follows is part of a selection rich in actives, with near analogues and random picks from the rest. Unmarked numbers belong to inactive results. The call rests on the fitted dose curve; in most records, active means well fitted inhibition curve with a large enough effect in the signal ratio, with a control signal flat (not every such curve was filed as active); inconclusive means small, poorly fitted or top-dose-only effect, or effect the other way, or a change in a side signal; inactive means flat fitted curve, though single readings scatter; the % refers to the signal ratio.
On the % scale 0 is the no-effect control and ±100 the full control effect.

The assay can be described thus: qHTS Assay for Modulators of Lamin A Splicing. As to conditions: HeLa LMNA splicing GFP/RFP minigene ratio, 48 h; series mostly up to 46 µM; ratio change, negative = inhibition: at the top concentration. From the text:
NCGC Assay Overview: Hutchinson-Gilford Progeria Syndrome (HGPS) is a pediatric premature aging disease caused by a spontaneous mutation in the lamin A/C (LMNA) gene. The mutation activates a cryptic splice site in the LMNA pre-mRNA which results in production of a pre-lamin A protein that cannot be processed properly. The mutant protein accumulates in the nucleus and negatively affects numerous cellular functions. Correction of the splicing defect in HGPS patient cells using a targeted oligonucleotide (exo11) leads to reversal of the cellular disease phenotypes. To identify small molecule modulators of aberrant LMNA splicing, a homogenous assay was constructed in HeLa cells that used a GFP containing minigene to report on correction of aberrant splicing in lamin A and a RFP (DsRed2) to report on cell viability, uniformity and nonspecific effects on the assay signal. This assay was adapted to laser-scanning microplate cytometry (Acumen, TTP Labtech) where miniaturization of the assay to a 1,536-well plate format was possible. References: Bowen, W. P.; Wylie, P. G. Application of Laser-Scanning Fluorescence Microplate Cytometry in High Content Screening. Assay Drug Dev Technol 2006;4:209-221. Scaffidi P, Misteli T. Reversal of the cellular phenotype in the premature aging disease Hutchinson-Gilford progeria syndrome. Nat.
NCGC Assay Protocol Summary: Reagents/Controls: Stable clones expressing DsRed2 and lamin A-EGFP were generated by Cell and Molecular Technologies in S3 HeLa cells. HeLa cells were prepared for the assay when they were 70-90% confluent. The cells were counted and resuspended in Opti-MEM I (no phenol red; Gibco), 2% FBS, 1% penicillin/ streptomycin (Gibco) at concentration of 120 cells/uL concentration. The suspension was passed through a Falcon basket filter with pore size 40um (Beckton Dickson). Control titrations: column […] 1536-well plate contained a sixteen point titration (1:2 dilutions) in duplicate of ancitabine (Sigma: A8598) beginning at 40 uM final concentration. Column 2 contained a sixteen point titration (1:2 dilutions) of cycloheximide beginning at 1.4 mM final concentration. Column 3 contained ancitabine at 40 uM and column 4 contained was the vehicle control (0.5% DMSO final concentration). Assay Steps: 5 uL of HeLa cells were plated in Aurora LoBase black clear bottom (cyclic-olefin polymer) 1536-well plates at a final density of 600 cells/well. Controls and library compounds were added with a 1536-well pin array using the Kalypsys pin-tool. The plates were then incubated for 48 hrs in a cell-culture incubator (37 °C; 5% CO2, 98% humidity). Following incubation the plates were read on the Acumen Explorer using the 488 nm laser. Data was collected on objects between 10 and 100 um in size. Cell objects were defined by a 15 um width x 10 um depth filter. The ratio of the total object intensity in PMT1 (500-530 nm emission; GFP) over PMT3 (575-640 nm emission; RFP) was calculated for analysis. Keywords: NIH Roadmap, MLSCN, MLI, MLSMR, qHTS, NCGC, lamin A, Progeria, RNA splicing.
On the technique in general: In qHTS, concentration-response curves come from the screen itself.
Consider `COc1ccc(C2=NN(C(=O)CCC(=O)O)C(c3cccs3)C2)cc1OC` (stereo not given), for which the “ratio change, negative = inhibition” value is 4.17%.
Then `O=C(CC1C(=O)NCCN1Cc1ccc(-c2ccccc2)cc1)NCc1ccncc1` (stereo not given), with 13.2%; and `Cc1ccc(-n2nc(C)c3c(C)cc(=O)n(CC(=O)Nc4ccc(C(C)C)cc4)c32)cc1`, with -0.422%.
Then `COc1cccc(NC(=O)CS(=O)(=O)c2cn(CC(=O)N3CCOCC3)c3ccccc23)c1`, with 10.8% [at 9.22 µM]; and `O=C(Oc1cccc(NC2=NS(=O)(=O)c3ccccc32)c1)c1ccncc1`, with -3.46%; and `Fc1ccccc1N=C1Nc2cccc3cccc1c23`, with -7.4%.
To `COc1cccc(C(O)Cc2nc3ccccc3n2C)c1OC` (stereo not given) belongs -1.35%; to `CCOC(=O)c1c(SCC(=O)Nc2cccc(C)c2C)nc(=O)[nH]c1C`, -5.72%; to `COc1ccccc1CN(C)c1nnnn1-c1ccccc1`, -21.9%.
On to `COc1ccc(CNC(=O)C2=Cc3cccc(OC)c3OC2)cc1OC`, for which the “ratio change, negative = inhibition” value is -0.906%.
`COc1ccc(CNS(=O)(=O)c2cc3c4c(c2)CCN4C(=O)CC3)cc1`: the “ratio change, negative = inhibition” value was -8.87%.
With `CC1(C)CC(=O)c2cnc3nc4ccccc4n3c2C1`, the “ratio change, negative = inhibition” value was 0.78%.
As for `CCCCCN(C(=O)NC(=O)Nc1cccc(C)c1C)S(C)(=O)=O`, the “ratio change, negative = inhibition” value was -26.2%.
Regarding `CCCNC(=O)CCC(=O)N1Cc2ccccc2Oc2ncccc21`, the “ratio change, negative = inhibition” value is 8.53%.
To `O=Cc1ccc(Oc2cccc(C(F)(F)F)c2)nc1` belongs 11.1%; to `O=C1COc2ccc(C(=O)COC(=O)C3CC(O)CN3S(=O)(=O)c3ccc(Cl)cc3)cc2N1` (stereo not given), -23.2%; to `CN1CCN(/N=C2/C(=O)Nc3ccc([N+](=O)[O-])cc32)CC1`, 0.722%.
In the case of `CCOC(=O)c1sc(=NC(=O)/C=C/c2cccs2)n(C)c1C`, the ratio change, negative = inhibition was 2.93% [at 9.22 µM].
Then `COc1cc(Cl)c(C)cc1Nc1nnc(-n2nc(C)cc2C)c2ccccc12`, with 1.63%; and `COc1ccc(C(=O)OCC(=O)NCC2CCCO2)cc1[N+](=O)[O-]` (stereo not given), with -12.3%; and `Cc1nccn1CCCNC(=O)CC1C(=O)NCCN1Cc1ccc(Cl)c(F)c1` (stereo not given), with -1.13%.
In the case of `CC1CCN(C(=S)c2cccc([N+](=O)[O-])c2)CC1`, the “ratio change, negative = inhibition” value was -6.14%.
In the case of `COC(=O)C(C)NC(=O)COc1ccc2ccccc2c1` (stereo not given), the “ratio change, negative = inhibition” value was 4.35%.
To `CCc1cccc(NC(=O)CN(C)S(=O)(=O)c2ccc3[nH]c4c(c3c2)CCCC4)c1` belongs -8.85%; to `CC(C)(C)n1nnnc1C(c1ccc(Cl)cc1)N1CCSCC1` (stereo not given), -14% [at 46.1 µM].
Then `COCCCNC(=S)NCCNc1nc2cc(C)c(C)cc2cc1C#N`, with -12%.
Then `O=C(Nc1ccc2nc(SCCOc3ccccc3Cl)sc2c1)c1ccco1`, with 1.78%; and `CCCN(CCC)CCCNC(=O)CNC(=O)c1nn(-c2ccc(OC)cc2)c(=O)c2ccccc12`, with -3.09%.
Consider `O=C(Nc1nnc(S(=O)(=O)N2CCOCC2)s1)c1cccc(Br)c1`, for which the “ratio change, negative = inhibition” value is 13.8%.
Then `O=C(Cc1ccc(Cl)cc1)NCc1nc(-c2ccccc2)no1`, with 13.3%; and `Cc1ccc(C2CC(c3cccc(NS(C)(=O)=O)c3)=NN2S(C)(=O)=O)cc1` (stereo not given), with -2.59% [at 9.22 µM].
Then `Cc1ccc2c(c1)C1CN(C)CCC1N2C(=S)Nc1ccc(OC(F)F)cc1` (stereo not given), with -22.6%; and `Cc1ccccc1-n1nc(SCC(=O)O)sc1=S`, with -1.17%.
As for `CC(C(=O)N=Nc1c(O)n(C)c2ccc(Br)cc12)n1cnc2ccccc2c1=O` (stereo not given), the “ratio change, negative = inhibition” value was -4.31%.
Then `CC(C)C(=O)Nc1ccc2oc(=O)ccc2c1`, with 7.65%; and `COc1cccc(NC(=O)c2ccc3nc(CCc4ccccc4)oc3c2)c1`, with -1.82%.
On to `COc1ccc(NC(=O)c2sc3nc(-c4cc5cccc(OC)c5oc4=O)[nH]c(=O)c3c2C)cc1`, for which the “ratio change, negative = inhibition” value was 13%.
Consider `CCN(Cc1ccccc1)S(=O)(=O)c1ccc2c(c1)CCCN2C(C)=O`, for which the “ratio change, negative = inhibition” value was -0.194%.
Then `CC(=O)c1sc(NC(=O)C2=NN(c3ccccc3)C(=O)CC2)nc1C`, with -12.7%.
To `CC(C)(C)NC(=O)Cn1cnc2cc([N+](=O)[O-])ccc2c1=O` belongs -2.83%; to `CSc1ccc(S(=O)(=O)NC2CCCCC2)cc1`, -9.18% [at 46.1 µM].
Then `Cc1c(Cl)cccc1NC(=S)N(Cc1ccccc1)Cc1cccnc1`, with -24.9%.
In the case of `O=C(CSc1nnc2ccc(-c3ccncc3)nn12)N1CCCCC1`, the “ratio change, negative = inhibition” value was 22.1%.
Then `O=C(Nc1ccc(Br)cn1)c1ccc([N+](=O)[O-])cc1Cl`, with 7.76%; and `COc1cccc(N2CCN(C(=O)CCCCCn3c(=O)[nH]c4ccccc4c3=O)CC2)c1`, with -15.3%; and `Cc1ccccc1NC(=O)NC1(C(=O)N2CCCC2)CCCCC1`, with 5.21%.
Take `CC(=O)N1CCCc2ccc(NS(=O)(=O)c3ccc(F)cc3F)cc21`: the “ratio change, negative = inhibition” value was 6.09%.
For `CC(=O)c1ccc(NC(=O)CSc2c(C(C)C)cnc3c2c(=O)n(C)c(=O)n3C)cc1`, the “ratio change, negative = inhibition” value is -2.64%.
Then `CC(=O)NC(Cc1ccc(F)c(F)c1)C(=O)NC1CCN(c2nnnn2-c2ccccc2)CC1` (stereo not given), with 7.55%.
To `Cc1cccc(OCCC(=O)Nc2cc(S(=O)(=O)N3CCCCC3)ccc2N2CCOCC2)c1` belongs 6.84%.

These data come from PubChem BioAssay AID1487 (National Center for Advancing Translational Sciences (NCATS), 2009).
